Measurements taken from PubChem BioAssay (EPA / NIEHS).
Active and inactive are the calls of the source. How the source made its calls: active means hit-call score of the fitted dose curve at least 0.9, where 1 is the maximum; inactive means score below 0.9.

Target: Nuclear respiratory factor 1 (Homo sapiens) (UniProt Q16656)
Experiment: ATG_NRF1_CIS: Attagene CIS-FACTORIAL HepG2 Assay for human Nuclear Respiratory Factor 1 (NRF1) Orphan Gene (AID 2282987)
Conditions: HepG2 NRF1 cis-element reporter, Attagene multiplex; actives raise or lower the signal
How it was run: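 Endogenous factor activity was captured via cis-element-driven reporter transcripts in HepG2 cells. Following 24 h chemical treatment, transcripts were quantified by RT-PCR and capillary electrophoresis.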

Nuclear respiratory factor 1 (Homo sapiens), sequence (Q16656 whole entry, looked up): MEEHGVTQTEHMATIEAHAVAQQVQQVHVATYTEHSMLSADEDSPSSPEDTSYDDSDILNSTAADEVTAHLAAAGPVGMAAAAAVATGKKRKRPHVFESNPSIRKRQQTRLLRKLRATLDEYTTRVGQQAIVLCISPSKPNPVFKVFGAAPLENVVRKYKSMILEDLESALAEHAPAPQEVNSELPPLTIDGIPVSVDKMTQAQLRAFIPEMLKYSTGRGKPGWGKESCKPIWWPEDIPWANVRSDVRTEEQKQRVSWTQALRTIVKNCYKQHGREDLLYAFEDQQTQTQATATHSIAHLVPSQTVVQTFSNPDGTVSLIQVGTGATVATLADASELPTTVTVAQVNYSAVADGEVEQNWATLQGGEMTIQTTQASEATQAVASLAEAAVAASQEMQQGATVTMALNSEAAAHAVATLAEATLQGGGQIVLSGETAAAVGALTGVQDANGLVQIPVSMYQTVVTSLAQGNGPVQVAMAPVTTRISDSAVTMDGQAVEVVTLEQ

outcome, inactive:
C=C(C)CCO
CCC(C)OC(=O)c1ccc(O)cc1 (stereo not drawn)
CC(=O)[C@H]1[C@H](C#N)C[C@H]2[C@@H]3CC=C4C[C@@H](O)CC[C@]4(C)[C@H]3CC[C@@]21C
CCCOC(=O)CCCCC(=O)OCCC
CNC(=S)NN
CCCCCCCCCCCCCCCC(=O)OCC
O=C(O)CCCC[C@@H]1SC[C@@H]2NC(=O)N[C@@H]21
CC(=O)OCC(=O)[C@@]12N=C(C)O[C@@H]1C[C@H]1[C@@H]3CCC4=CC(=O)C=C[C@]4(C)[C@H]3[C@@H](O)C[C@@]12C
Cc1ccc([N+](=O)[O-])cc1S(=O)(=O)O
CC=CC(=O)N(CC)c1ccccc1C
Nc1ccc2cc3ccccc3cc2c1
CN(C)CCCN(C)C
O=C(Nc1ccccc1)c1ccccc1O
CCCCCC/C=C/C=O
CC1(C)O[C@@H]2C[C@H]3[C@@H]4C[C@H](F)C5=CC(=O)CC[C@]5(C)[C@H]4[C@@H](O)C[C@]3(C)[C@]2(C(=O)CO)O1
O=C1CCCN1CCO
C=CC(C)(CCC=C(C)C)OC(=O)CC(C)C (stereo not drawn)
CCCCCCCOC(=O)CCC
O=c1cc(-c2ccccc2)oc2ccccc12
O=C(c1ccccc1)c1ccc(O)c(O)c1O
CC(=O)NS(=O)(=O)c1ccc(N)cc1
C=C(C)C(=O)OCCO
C[C@]12CCC(=O)C=C1CC[C@@H]1[C@@H]2C(=O)C[C@@]2(C)[C@H]1CC[C@]2(O)C(=O)CO
O=c1[nH]nc(-c2ccc([N+](=O)[O-])o2)o1
Nc1ccc(N=Nc2ccccc2)c(N)n1
CC(C)(C)c1ccc(N)cc1
C=CC=CC=CCCCCC
O=C1c2ccccc2C(=O)C1c1nc2ccccc2c(Br)c1O
c1ccc(-c2ccccn2)nc1
CC(=O)OCCC1CCCCC1
CCCCC/C=C\CCC=O
CC(C)(C)C1CCCCC1=O (stereo not drawn)
CC1(C)O[C@@H]2C[C@H]3[C@@H]4C[C@H](F)C5=CC(=O)C=C[C@]5(C)[C@@]4(F)[C@@H](O)C[C@]3(C)[C@]2(C(=O)CO)O1
CC1OC1C1CCC2(C)OC2C1 (stereo not drawn)
COc1ccc2nc(N)sc2c1
COc1ccc(-c2coc3cc(O)ccc3c2=O)cc1
C=C(C)c1cccc(C(C)(C)N=C=O)c1

Tested on: not listed separately
Experiment: ATG_NFI_CIS: Attagene CIS-FACTORIAL HepG2 Assay for human Nuclear Factor I (NFI) (AID 2282989)
Conditions: HepG2 cis-regulatory reporter, NFI response element transcription; actives raise or lower the signal
How it was run: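 Read-out: reporter mRNA via RT-PCR plus capillary electrophoresis with fluorescence detection. Transiently transfected HepG2 (endogenous TF activity on cis promoters), 24 h compound exposure; gain or loss of signal fitted against DMSO.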

outcome, inactive:
C=C(C)CCO
CCC(C)OC(=O)c1ccc(O)cc1 (stereo not drawn)
CC(=O)[C@H]1[C@H](C#N)C[C@H]2[C@@H]3CC=C4C[C@@H](O)CC[C@]4(C)[C@H]3CC[C@@]21C
CCCOC(=O)CCCCC(=O)OCCC
CNC(=S)NN
CCCCCCCCCCCCCCCC(=O)OCC
CC(=O)OCC(=O)[C@@]12N=C(C)O[C@@H]1C[C@H]1[C@@H]3CCC4=CC(=O)C=C[C@]4(C)[C@H]3[C@@H](O)C[C@@]12C
Cc1ccc([N+](=O)[O-])cc1S(=O)(=O)O
CC=CC(=O)N(CC)c1ccccc1C
Nc1ccc2cc3ccccc3cc2c1
CN(C)CCCN(C)C
O=C(Nc1ccccc1)c1ccccc1O
CCCCCC/C=C/C=O
CC1(C)O[C@@H]2C[C@H]3[C@@H]4C[C@H](F)C5=CC(=O)CC[C@]5(C)[C@H]4[C@@H](O)C[C@]3(C)[C@]2(C(=O)CO)O1
O=C1CCCN1CCO
C=CC(C)(CCC=C(C)C)OC(=O)CC(C)C (stereo not drawn)
CCCCCCCOC(=O)CCC
O=C(c1ccccc1)c1ccc(O)c(O)c1O
CC(=O)NS(=O)(=O)c1ccc(N)cc1
C=C(C)C(=O)OCCO
COc1cc(NC(=O)CC(C)=O)c(OC)cc1Cl
O=c1[nH]nc(-c2ccc([N+](=O)[O-])o2)o1
Nc1ccc(N=Nc2ccccc2)c(N)n1
CC(C)(C)c1ccc(N)cc1
C=CC=CC=CCCCCC
O=C1c2ccccc2C(=O)C1c1nc2ccccc2c(Br)c1O
c1ccc(-c2ccccn2)nc1
CC(=O)OCCC1CCCCC1
CCCCC/C=C\CCC=O
CC(C)(C)C1CCCCC1=O (stereo not drawn)
CC1(C)O[C@@H]2C[C@H]3[C@@H]4C[C@H](F)C5=CC(=O)C=C[C@]5(C)[C@@]4(F)[C@@H](O)C[C@]3(C)[C@]2(C(=O)CO)O1
CC1OC1C1CCC2(C)OC2C1 (stereo not drawn)
COc1ccc2nc(N)sc2c1
CC(=O)OC1C2(C)CCC(C2)C1(C)C (stereo not drawn)
COc1ccc(-c2coc3cc(O)ccc3c2=O)cc1
C=C(C)c1cccc(C(C)(C)N=C=O)c1
